Test results as given in the supplement of paper PMC10849652.
Targets with a hit are over-represented here; the source holds about 8,800 in all. About 0.5% of all pairs of compound and target were hits.

Experiments:
Assay in all cases: log2 fold change, soluble protein after heating vs DMSO (PISA); higher = thermal stabilisation; K562 lysate, 10 uM; active = over 0.2 and 3.5 SD of the protein, either way, in both replicates (recomputed)
vemurafenib = compound: CCCS(=O)(=O)Nc1ccc(F)c(C(=O)c2c[nH]c3ncc(-c4ccc(Cl)cc4)cc23)c1F [vemurafenib]
Method in brief: (§1)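 Pellets of K562 cells were dounce-homogenised in PBS pH 7.4 with 1 mM MgCl2, and the crude extract was held at 1 mg/mL protein for a 30 min treatment with 10 μM compound. Aliquots were heated for 3 min over 48°C-58°C and pooled before NP-40 was added to 0.5% at 4°C. The supernatant from 21,000xg for 90 min was quantified by TMTpro 16plex LC-MS/MS with channel sums equalised. Values are reported from duplicates as log-two fold change in thermal stability relative to solvent controls.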

[1] = compound: CCCS(=O)(=O)Nc1ccc(F)c(C(=O)c2c[nH]c3ncc(Cl)cc23)c1F
Method in brief: as §1

barasertib = compound: CCN(CCCOc1ccc2c(Nc3cc(CC(=O)Nc4cccc(F)c4)[nH]n3)ncnc2c1)CCOP(=O)(O)O [barasertib]
Method in brief: as §1

[2] = compound: CC[C@@H]1C(=O)N(C)c2cnc(Nc3ccc(C(=O)NC4CCN(C)CC4)cc3OC)nc2N1C1CCCC1
Method in brief: as §1

volasertib = compound: CC[C@@H]1C(=O)N(C)c2cnc(Nc3ccc(C(=O)N[C@H]4CC[C@H](N5CCN(CC6CC6)CC5)CC4)cc3OC)nc2N1C(C)C [volasertib]
Method in brief: as §1

[3] = compound: CCn1c(C(=O)N(C2CC2)C2CC2)cc2c3c(ncn3C)c(Nc3cc(C)n(C)n3)nc21
Method in brief: as §1

[4] = compound: CCn1cc(-c2ccnc3[nH]c(-c4cccc(CN(C)C)c4)cc23)c(-c2ccc(NC(=O)N(C)C)cc2)n1
Method in brief: as §1

[5] = compound: CN1CCC(CNc2ccc3ncc(-c4cccc(OC(F)(F)F)c4)n3n2)CC1
Method in brief: as §1

saracatinib = compound: CN1CCN(CCOc2cc(OC3CCOCC3)c3c(Nc4c(Cl)ccc5c4OCO5)ncnc3c2)CC1 [saracatinib]
Method in brief: as §1

sotrastaurin = compound: CN1CCN(c2nc(C3=C(c4c[nH]c5ccccc45)C(=O)NC3=O)c3ccccc3n2)CC1 [sotrastaurin]
Method in brief: as §1

alvocidib = compound: CN1CC[C@H](c2c(O)cc(O)c3c(=O)cc(-c4ccccc4Cl)oc23)[C@H](O)C1 [alvocidib]
Method in brief: as §1

Tubastatin A = compound: CN1CCc2c(c3ccccc3n2Cc2ccc(C(=O)NO)cc2)C1 [Tubastatin A]
Method in brief: as §1

[6] = compound: CNC(=O)C1=CC=CC=C1NC2=NC(=NC=C2Cl)NC3=C(C=C(C=C3)N4CCOCC4)OC
Method in brief: as §1

defactinib = compound: CNC(=O)c1ccc(Nc2ncc(C(F)(F)F)c(NCc3nccnc3N(C)S(C)(=O)=O)n2)cc1 [defactinib]
Method in brief: as §1

[7] = compound: CNc1nc(-c2ccc3c(N)n[nH]c3c2)cc(N2C[C@@H](C(=O)NC3CCCCC3)CC[C@H]2C)n1
Method in brief: as §1

encorafenib = compound: COC(=O)N[C@@H](C)CNc1nccc(-c2cn(C(C)C)nc2-c2cc(Cl)cc(NS(C)(=O)=O)c2F)n1 [encorafenib]
Method in brief: as §1

[8] = compound: COC(=O)[C@H](CCSC)NC(=O)C1=C(C=C(C=C1)NC[C@H](CS)N)C2=CC=CC=C2
Method in brief: as §1

alisertib = compound: COc1cc(Nc2ncc3c(n2)-c2ccc(Cl)cc2C(c2c(F)cccc2OC)=NC3)ccc1C(=O)O [alisertib]
Method in brief: as §1

[9] = compound: COc1cc2nc(-c3cc(F)ccc3O)nc(N[C@@H]3CNC[C@H]3C(C)(C)O)c2cc1OC
Method in brief: as §1

gefitinib = compound: COc1cc2ncnc(Nc3ccc(F)c(Cl)c3)c2cc1OCCCN1CCOCC1 [gefitinib]
Method in brief: as §1

Measured: log2 fold change

QTRT2 isoform 4 (UniProt Q9H974)
UniProt Q9H974, sequence (Q9H974 whole entry, looked up): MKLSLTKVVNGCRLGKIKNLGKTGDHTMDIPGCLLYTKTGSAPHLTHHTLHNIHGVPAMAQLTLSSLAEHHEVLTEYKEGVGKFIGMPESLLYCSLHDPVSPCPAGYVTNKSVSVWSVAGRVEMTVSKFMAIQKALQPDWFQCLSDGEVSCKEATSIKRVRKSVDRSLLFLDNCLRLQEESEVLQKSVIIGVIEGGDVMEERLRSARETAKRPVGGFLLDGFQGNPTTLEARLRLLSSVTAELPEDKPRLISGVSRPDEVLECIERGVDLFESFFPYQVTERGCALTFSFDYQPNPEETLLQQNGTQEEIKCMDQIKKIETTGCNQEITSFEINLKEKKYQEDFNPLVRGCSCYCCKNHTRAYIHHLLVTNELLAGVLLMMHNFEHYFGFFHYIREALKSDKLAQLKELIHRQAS
inactive: vemurafenib 0.003 | [1] 0.012 | barasertib 0.004 | [2] -0.022 | volasertib 0.036 | [3] -0.035 | saracatinib 0.016 | sotrastaurin 0.013 | alvocidib -0.105 | Tubastatin A 0.003 | [6] 0.018 | defactinib -0.014 | [7] 0 | encorafenib -0.018 | [8] -0.044 | alisertib 0.016 | [9] 0.008 | gefitinib 0.031
active: [4] -0.318 | [5] 0.227

SCO1 (UniProt O75880)
UniProt O75880, sequence (O75880 whole entry, looked up): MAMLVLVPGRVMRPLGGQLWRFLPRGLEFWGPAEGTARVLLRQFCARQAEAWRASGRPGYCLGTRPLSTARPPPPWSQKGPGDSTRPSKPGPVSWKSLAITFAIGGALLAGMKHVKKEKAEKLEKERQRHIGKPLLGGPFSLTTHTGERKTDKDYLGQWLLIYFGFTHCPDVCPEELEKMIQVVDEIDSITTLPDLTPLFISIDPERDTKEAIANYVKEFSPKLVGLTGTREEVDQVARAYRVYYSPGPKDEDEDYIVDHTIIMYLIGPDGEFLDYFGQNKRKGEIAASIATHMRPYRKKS
inactive: vemurafenib -0.027 | [1] -0.012 | barasertib -0.008 | [2] -0.009 | volasertib 0.025 | [3] -0.027 | [4] -0.01 | [5] 0.016 | saracatinib 0.006 | sotrastaurin 0.016 | alvocidib 0.002 | Tubastatin A -0.031 | [6] -0.051 | defactinib -0.004 | [7] 0.053 | encorafenib -0.004 | alisertib -0.096 | [9] 0.014 | gefitinib -0.015
active: [8] -0.57

RFC2 (UniProt P35250)
UniProt P35250, sequence (P35250 whole entry, looked up): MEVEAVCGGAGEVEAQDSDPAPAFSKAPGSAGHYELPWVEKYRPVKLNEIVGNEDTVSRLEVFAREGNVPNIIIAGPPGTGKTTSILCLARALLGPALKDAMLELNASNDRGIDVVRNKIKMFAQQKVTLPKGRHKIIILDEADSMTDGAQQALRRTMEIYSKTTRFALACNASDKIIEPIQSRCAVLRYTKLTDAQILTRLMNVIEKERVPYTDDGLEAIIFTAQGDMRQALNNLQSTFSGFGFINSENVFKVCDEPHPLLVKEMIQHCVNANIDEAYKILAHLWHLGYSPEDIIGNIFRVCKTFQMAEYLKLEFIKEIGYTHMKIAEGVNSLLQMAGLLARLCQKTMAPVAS
inactive: vemurafenib -0.043 | [1] 0.007 | barasertib 0.038 | [2] -0.095 | volasertib -0.09 | [3] 0.024 | [4] -0.068 | [5] 0.023 | saracatinib -0.005 | sotrastaurin 0.03 | alvocidib -0.025 | Tubastatin A -0.21 | [6] -0.012 | defactinib 0.023 | [7] -0.055 | encorafenib 0.042 | [8] 0.113 | alisertib 0.014 | [9] 0.005 | gefitinib 0.007

RAI14 isoform 2 (UniProt Q9P0K7)
UniProt Q9P0K7, sequence (Q9P0K7 whole entry, looked up): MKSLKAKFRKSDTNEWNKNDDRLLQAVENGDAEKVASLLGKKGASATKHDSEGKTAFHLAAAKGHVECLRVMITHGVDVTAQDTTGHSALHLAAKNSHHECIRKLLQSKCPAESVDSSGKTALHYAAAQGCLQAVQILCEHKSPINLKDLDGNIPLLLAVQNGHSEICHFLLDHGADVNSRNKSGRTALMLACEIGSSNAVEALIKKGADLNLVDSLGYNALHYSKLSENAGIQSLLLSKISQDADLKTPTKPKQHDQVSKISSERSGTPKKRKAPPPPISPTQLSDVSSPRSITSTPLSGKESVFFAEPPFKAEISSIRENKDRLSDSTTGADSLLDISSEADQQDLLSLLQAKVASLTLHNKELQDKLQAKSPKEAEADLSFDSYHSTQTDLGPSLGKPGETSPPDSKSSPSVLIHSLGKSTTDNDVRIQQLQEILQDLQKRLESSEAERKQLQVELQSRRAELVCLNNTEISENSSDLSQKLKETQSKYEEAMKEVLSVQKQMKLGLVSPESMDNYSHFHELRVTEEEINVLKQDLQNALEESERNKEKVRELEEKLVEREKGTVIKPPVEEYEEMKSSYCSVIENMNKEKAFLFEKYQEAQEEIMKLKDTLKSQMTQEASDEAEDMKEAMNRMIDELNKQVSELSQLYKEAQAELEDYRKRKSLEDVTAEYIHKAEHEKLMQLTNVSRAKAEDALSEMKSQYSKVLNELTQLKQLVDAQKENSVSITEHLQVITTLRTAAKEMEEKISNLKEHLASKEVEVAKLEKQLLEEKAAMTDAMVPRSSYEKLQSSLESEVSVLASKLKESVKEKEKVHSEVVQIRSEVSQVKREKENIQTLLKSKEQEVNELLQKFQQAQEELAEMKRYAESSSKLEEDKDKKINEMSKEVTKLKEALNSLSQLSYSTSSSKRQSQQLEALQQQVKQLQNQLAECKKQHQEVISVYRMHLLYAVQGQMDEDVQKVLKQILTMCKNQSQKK
inactive: vemurafenib 0.001 | [1] 0.066 | barasertib 0.061 | [2] -0.019 | volasertib 0.005 | [3] 0 | [4] 0.045 | [5] -0.011 | saracatinib 0.031 | sotrastaurin 0.026 | alvocidib 0.019 | Tubastatin A -0.08 | [6] 0.003 | defactinib 0.031 | [7] 0.077 | encorafenib 0.012 | [8] 0.083 | alisertib -0.018 | [9] 0 | gefitinib 0.029

RPTOR (UniProt Q8N122)
inactive: vemurafenib -0.028 | [1] 0.022 | barasertib 0.052 | [2] -0.024 | volasertib -0.046 | [3] 0.038 | [4] 0.018 | [5] -0.039 | saracatinib 0 | sotrastaurin 0.046 | alvocidib 0.008 | Tubastatin A -0.11 | [6] 0.036 | defactinib 0 | [7] -0.048 | encorafenib -0.004 | [8] -0.007 | alisertib -0.012 | [9] -0.005 | gefitinib -0.007

RTN4IP1 (UniProt Q8WWV3)
UniProt Q8WWV3, sequence (Q8WWV3 whole entry, looked up): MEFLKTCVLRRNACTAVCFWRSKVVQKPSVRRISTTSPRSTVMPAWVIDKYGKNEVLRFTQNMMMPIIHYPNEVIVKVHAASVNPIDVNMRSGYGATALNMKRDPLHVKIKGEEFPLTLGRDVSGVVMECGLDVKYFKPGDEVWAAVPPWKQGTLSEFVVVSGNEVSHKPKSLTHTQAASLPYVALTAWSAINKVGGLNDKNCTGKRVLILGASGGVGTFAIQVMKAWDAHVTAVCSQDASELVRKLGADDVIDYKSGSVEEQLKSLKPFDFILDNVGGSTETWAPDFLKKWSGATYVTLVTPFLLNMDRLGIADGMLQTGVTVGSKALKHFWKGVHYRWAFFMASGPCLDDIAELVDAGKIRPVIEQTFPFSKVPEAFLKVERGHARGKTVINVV
inactive: vemurafenib -0.02 | [1] 0.047 | barasertib -0.049 | [2] -0.018 | volasertib -0.014 | [3] -0.007 | [4] 0.058 | [5] -0.106 | saracatinib -0.048 | sotrastaurin 0.015 | alvocidib 0.042 | Tubastatin A -0.079 | [6] 0.036 | defactinib -0.014 | [7] 0 | encorafenib -0.021 | [8] 0.003 | alisertib -0.111 | [9] 0.019 | gefitinib 0.196

RAB1B (UniProt Q9H0U4)
active: [4] -0.444
inactive: vemurafenib -0.003 | [1] 0.012 | barasertib 0.073 | [2] 0.019 | volasertib 0.006 | [3] -0.016 | [5] 0.171 | saracatinib 0.021 | sotrastaurin 0.017 | alvocidib -0.146 | Tubastatin A 0.007 | [6] -0.016 | defactinib -0.037 | [7] 0.01 | encorafenib 0.065 | [8] -0.058 | alisertib 0.047 | [9] 0.003 | gefitinib 0.064

SCAF1 (UniProt Q9H7N4)
inactive: vemurafenib 0.027 | [1] 0.093 | barasertib 0.079 | [2] 0.089 | volasertib -0.114 | [3] 0.05 | [4] -0.041 | [5] 0.008 | saracatinib 0.009 | sotrastaurin -0.029 | alvocidib 0.054 | Tubastatin A 0.034 | [6] -0.051 | defactinib 0.046 | [7] 0.051 | encorafenib -0.028 | [8] -0.066 | alisertib 0.128 | [9] -0.02 | gefitinib 0.129

SEH1L isoform 1 (UniProt Q96EE3)
UniProt Q96EE3, sequence (Q96EE3 whole entry, looked up): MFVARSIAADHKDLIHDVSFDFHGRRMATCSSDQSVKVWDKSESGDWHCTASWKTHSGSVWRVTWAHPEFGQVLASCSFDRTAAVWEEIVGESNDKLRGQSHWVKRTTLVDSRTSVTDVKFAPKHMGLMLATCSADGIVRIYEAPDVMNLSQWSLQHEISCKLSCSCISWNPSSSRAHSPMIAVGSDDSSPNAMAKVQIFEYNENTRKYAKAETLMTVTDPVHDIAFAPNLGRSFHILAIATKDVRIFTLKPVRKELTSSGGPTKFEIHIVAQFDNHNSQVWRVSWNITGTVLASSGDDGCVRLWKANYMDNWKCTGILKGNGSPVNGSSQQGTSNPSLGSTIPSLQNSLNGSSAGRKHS
inactive: vemurafenib -0.029 | [1] -0.001 | barasertib 0.004 | [2] 0.069 | [3] -0.015 | [4] -0.022 | [5] 0.021 | saracatinib -0.005 | sotrastaurin -0.01 | alvocidib -0.042 | Tubastatin A 0 | [6] 0 | defactinib -0.028 | [7] -0.014 | encorafenib -0.007 | [8] -0.077 | alisertib 0.001 | [9] 0.01 | gefitinib -0.004
active: volasertib 0.216

RNF113A (UniProt O15541)
inactive: vemurafenib 0.021 | [1] -0.012 | barasertib -0.042 | [2] 0.04 | volasertib 0.009 | [3] -0.056 | [4] -0.021 | [5] 0.017 | saracatinib 0.031 | sotrastaurin -0.056 | alvocidib -0.062 | Tubastatin A 0.05 | [6] 0.014 | defactinib -0.013 | [7] 0.022 | encorafenib -0.019 | [8] -0.017 | alisertib -0.015 | [9] 0.015 | gefitinib 0.004

RARS (UniProt P54136)
UniProt P54136, sequence (P54136 whole entry, looked up): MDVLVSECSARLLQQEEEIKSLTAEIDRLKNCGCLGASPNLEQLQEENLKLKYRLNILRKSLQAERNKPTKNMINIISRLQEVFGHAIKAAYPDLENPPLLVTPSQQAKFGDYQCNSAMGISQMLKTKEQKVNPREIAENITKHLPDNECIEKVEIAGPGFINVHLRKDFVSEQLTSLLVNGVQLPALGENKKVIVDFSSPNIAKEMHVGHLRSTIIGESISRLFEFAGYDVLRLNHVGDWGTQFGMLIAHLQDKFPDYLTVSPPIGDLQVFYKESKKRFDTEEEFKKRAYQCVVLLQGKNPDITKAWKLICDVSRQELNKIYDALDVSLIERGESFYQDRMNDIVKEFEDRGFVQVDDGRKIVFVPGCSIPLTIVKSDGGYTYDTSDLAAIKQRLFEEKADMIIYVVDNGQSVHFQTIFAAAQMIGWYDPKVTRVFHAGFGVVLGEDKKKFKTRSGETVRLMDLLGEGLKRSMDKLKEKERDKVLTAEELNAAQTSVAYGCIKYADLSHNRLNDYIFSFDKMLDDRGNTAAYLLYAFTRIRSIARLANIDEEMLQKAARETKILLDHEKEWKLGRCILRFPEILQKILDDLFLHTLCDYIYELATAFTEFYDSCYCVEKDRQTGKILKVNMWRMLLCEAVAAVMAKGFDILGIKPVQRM
inactive: vemurafenib -0.004 | [1] -0.003 | barasertib 0.046 | [2] -0.093 | volasertib -0.078 | [3] 0.067 | [4] 0.013 | [5] -0.039 | saracatinib 0.027 | sotrastaurin 0.045 | alvocidib 0.032 | Tubastatin A -0.1 | [6] -0.006 | defactinib 0.024 | [7] -0.035 | encorafenib -0.001 | [8] 0.128 | alisertib 0.026 | [9] -0.009 | gefitinib -0.023

RIC1 (UniProt Q4ADV7)
UniProt Q4ADV7, sequence (Q4ADV7 whole entry, looked up): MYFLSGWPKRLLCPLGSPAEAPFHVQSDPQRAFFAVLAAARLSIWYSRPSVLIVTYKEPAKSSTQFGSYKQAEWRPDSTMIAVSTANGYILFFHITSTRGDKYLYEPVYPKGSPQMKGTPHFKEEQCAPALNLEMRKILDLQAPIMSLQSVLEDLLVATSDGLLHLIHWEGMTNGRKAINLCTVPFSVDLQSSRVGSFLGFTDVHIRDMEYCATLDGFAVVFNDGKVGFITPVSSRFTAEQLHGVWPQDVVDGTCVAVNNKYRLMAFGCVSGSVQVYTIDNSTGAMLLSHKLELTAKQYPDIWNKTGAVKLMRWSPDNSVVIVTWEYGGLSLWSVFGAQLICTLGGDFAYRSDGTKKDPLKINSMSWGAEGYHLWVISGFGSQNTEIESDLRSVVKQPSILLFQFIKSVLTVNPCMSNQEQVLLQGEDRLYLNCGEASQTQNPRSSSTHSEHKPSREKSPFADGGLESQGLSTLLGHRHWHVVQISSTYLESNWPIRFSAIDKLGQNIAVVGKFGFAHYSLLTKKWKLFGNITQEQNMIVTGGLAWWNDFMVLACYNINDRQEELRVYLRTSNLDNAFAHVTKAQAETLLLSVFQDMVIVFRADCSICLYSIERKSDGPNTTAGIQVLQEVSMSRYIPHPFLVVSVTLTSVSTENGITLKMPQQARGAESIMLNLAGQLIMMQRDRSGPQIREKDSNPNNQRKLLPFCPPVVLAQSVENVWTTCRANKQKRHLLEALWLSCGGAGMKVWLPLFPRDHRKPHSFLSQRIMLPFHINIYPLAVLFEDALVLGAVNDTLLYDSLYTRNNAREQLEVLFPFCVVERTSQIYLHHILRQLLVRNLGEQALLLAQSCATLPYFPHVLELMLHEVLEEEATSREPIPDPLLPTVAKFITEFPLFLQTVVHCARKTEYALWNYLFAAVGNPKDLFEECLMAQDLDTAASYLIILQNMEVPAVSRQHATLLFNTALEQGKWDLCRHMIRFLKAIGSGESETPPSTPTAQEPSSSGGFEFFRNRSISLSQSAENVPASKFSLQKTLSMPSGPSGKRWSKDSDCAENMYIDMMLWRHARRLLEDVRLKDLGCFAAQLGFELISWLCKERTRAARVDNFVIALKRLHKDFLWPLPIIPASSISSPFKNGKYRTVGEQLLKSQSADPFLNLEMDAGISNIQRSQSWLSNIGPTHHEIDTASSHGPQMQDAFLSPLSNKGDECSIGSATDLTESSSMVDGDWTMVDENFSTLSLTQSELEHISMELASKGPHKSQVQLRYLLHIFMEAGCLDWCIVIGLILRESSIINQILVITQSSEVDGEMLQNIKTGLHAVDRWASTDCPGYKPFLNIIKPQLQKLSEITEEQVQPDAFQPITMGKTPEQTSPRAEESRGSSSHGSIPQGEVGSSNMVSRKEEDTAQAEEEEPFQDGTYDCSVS
inactive: vemurafenib -0.055 | [1] 0.021 | barasertib -0.013 | [2] 0.029 | volasertib 0.009 | [3] 0.017 | [4] -0.29 | [5] 0.004 | saracatinib -0.012 | sotrastaurin -0.008 | alvocidib 0.014 | Tubastatin A -0.051 | [6] 0.029 | defactinib -0.12 | [7] 0.02 | encorafenib 0.037 | [8] -0.13 | alisertib 0.017 | [9] -0.073 | gefitinib 0.024

SAR1B (UniProt Q9Y6B6)
inactive: vemurafenib 0.034 | [1] 0 | barasertib 0.165 | [2] 0.04 | volasertib -0.042 | [3] 0.017 | [4] -0.017 | [5] -0.09 | saracatinib 0.041 | sotrastaurin 0.047 | alvocidib 0.032 | Tubastatin A 0.176 | [6] 0.199 | defactinib 0.05 | [7] 0.147 | encorafenib 0.203 | [8] 0.052 | alisertib 0.128 | [9] 0.145 | gefitinib 0.015

RBBP7 isoform 2 (UniProt Q16576)
active: [4] -0.274
inactive: vemurafenib -0.064 | [1] -0.007 | barasertib -0.042 | [2] -0.057 | volasertib 0.022 | [3] 0.047 | [5] 0.088 | saracatinib 0.001 | sotrastaurin 0.032 | alvocidib -0.005 | Tubastatin A -0.004 | [6] -0.021 | defactinib -0.023 | [7] -0.028 | encorafenib 0.03 | [8] -0.034 | alisertib 0.03 | [9] -0.003 | gefitinib 0.002

SASS6 (UniProt Q6UVJ0)
inactive: vemurafenib 0.042 | [1] -0.024 | barasertib -0.016 | [2] 0.039 | volasertib -0.024 | [3] 0.024 | [4] 0.154 | [5] -0.047 | saracatinib 0.059 | sotrastaurin -0.02 | alvocidib 0.051 | Tubastatin A -0.104 | [6] 0.018 | defactinib 0.03 | [7] -0.002 | encorafenib 0.053 | [8] 0.085 | alisertib -0.019 | [9] 0.005 | gefitinib 0.001

RAD51C (UniProt O43502)
inactive: vemurafenib -0.067 | [1] -0.01 | barasertib -0.011 | [2] -0.017 | volasertib 0.046 | [3] -0.038 | [4] -0.027 | [5] 0.027 | saracatinib 0.01 | sotrastaurin 0.027 | alvocidib 0.061 | Tubastatin A -0.081 | [6] 0.002 | defactinib 0.035 | [7] 0.072 | encorafenib -0.058 | [8] 0.004 | alisertib -0.005 | [9] 0.047 | gefitinib -0.016
